The results in this text go back to PubChem BioAssay AID1479 (National Center for Advancing Translational Sciences (NCATS), 2009).

Screen size: about 280,000 compounds; about 820 (0.29%) were called active. A call without a number means that no potency is given here. Another 1% or so got no clear call; they are omitted. Calls come from the whole dose curve; as a rule, active = well fitted curve in either direction with a large enough effect; inconclusive = small, poorly fitted or top-dose-only effect; inactive = flat fitted curve, though single readings scatter. The full list was thinned out, with actives kept by preference.
Potency is the fitted concentration of half-maximal effect; tags give direction and shape of the fitted curve or compound fluorescence and quenching.

This experiment can be described thus: Total Fluorescence Counterscreen for Inhibitors of the Interaction of Thyroid Hormone Receptor and Steroid Receptor Coregulator 2. As to conditions: TRb/SRC2 Texas Red total fluorescence interference; series mostly up to 106 µM. The procedure, abridged: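 Flags fluorescent or light-absorbing compounds by total fluorescence, S + 2P, at 555 nm excitation and 632 nm emission. Mixture: 20 nM Texas Red SRC2 peptide, 0.6 uM human TRb LBD, 1 uM T3, 5% DMSO; compound exposure 5 h at ambient temperature.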
(In general: The purpose of a counterscreen is to sort out artefacts and off-target activity.)
For `CCn1c(=O)cc(OCC(=O)Nc2cc(Cl)c(OC)cc2OC)c2ccccc21`, the Potency entry is “inactive”. In the case of `CCn1cc2nc(SCc3cccc(F)c3)n(CCc3ccccc3)c(=O)c2n1` it was “inactive”; in that of `COc1ccccc1NC(=O)c1cc(C2CC2)nc2c1c(C)nn2-c1ccc(C)cc1`, “inactive”; in that of `CCCSc1nc2sc3c(c2c(=O)n1-c1cccc(Br)c1)CC(C)(C)OC3`, “inactive”. With `O=C(Cn1c(=O)nc(-c2ccccc2)c2cc(Cl)ccc21)NCc1ccc(Cl)cc1`, the Potency result was “inactive”.

Consider `COc1ccc(-c2cn(-c3ccc(OC)cc3)c(=S)[nH]2)cc1`, for which the Potency result was “inactive”. Under `COc1cccc(CNC(=O)Cc2csc3nc(-c4ccccc4)cn23)c1` stands “inactive”; under `CCCN(CCC)CCNC(=O)c1ccc2c(c1)NC(=O)C(CS(=O)(=O)Cc1cccc(Br)c1)N2` (centres undefined), “inactive”; under `O=C(NCc1cccnc1)C(=O)NCC(c1cccnc1)N1CCN(c2ccccc2)CC1` (centres undefined), “inactive”. On to `CCC(=O)Nc1cccc(C(=O)OCc2cc(=O)n3nc(CC)sc3n2)c1`, for which the Potency result is “inactive”. Under `O=C(Nc1ccc2c(c1)OCCO2)c1ccc(Cl)c(S(=O)(=O)N2CCCCC2)c1` stands “inactive”. In the case of `Fc1ccc(-c2nn(-c3ccccc3Cl)c3c2cnc2ccccc23)cc1` it was “inactive”; in that of `CCCCNC(=O)c1ccc2c(c1)NC(=O)C(C(C)C)N2` (centres undefined), 0.0562 µM [quencher] (active); in that of `COc1ccc(CCNC(=O)CCCCn2c(=O)c3ccccc3n(Cc3ccccc3C)c2=O)cc1OC`, “inactive”. For the molecule `Cc1ccc(C)c2sc(NC(=O)c3ccc(S(=O)(=O)N4CCCC4)cc3)nc12`, the Potency result is “inactive”. Under `COCCCNC(=O)c1c(NC(=O)c2cc(=O)c3cc(C)c(C)cc3o2)sc2c1CCCC2` stands “inactive”. In the case of `Cc1ccc(-c2noc(CSc3nnc(-c4ccc(Cl)cc4)n3C)n2)cc1` it was “inactive”; in that of `CCOC(=O)c1scc(-c2ccc(C)cc2)c1S(=O)(=O)Nc1cc(C)ccc1C`, “inactive”; in that of `Cc1ccc(NC(=O)c2ccc(CN3CC(=O)N4CCCCC4C3=O)cc2)c(Cl)c1` (centres undefined), 70.8 µM [quencher] (active). Under `CC(=O)c1cccc(Nc2ccc3cc(S(=O)(=O)N4CCC(C)CC4)ccc3n2)c1` stands “inactive”; under `Cc1ccc(S(=O)(=O)N2CCCc3cc(NS(=O)(=O)c4cc(C)ccc4C)ccc32)cc1`, “inactive”; under `O=[N+]([O-])c1cccc(S(=O)(=O)N2CCCCCC2)c1`, “inactive”. `Oc1ccc(O)c2c(O)cccc12`: the Potency is 28.2 µM [quencher] (active). On to `Cc1oc2ccc(O)c(CN3CCC(C)CC3)c2c1C(=O)Nc1ccccc1`, for which the Potency entry was “inactive”. In the case of `Clc1nc(Cl)c(Cl)c(Cl)c1Cl` it was “inactive”; in that of `OCCC(F)(F)C(F)(F)C(F)(F)C(F)(F)C(F)(F)C(F)(F)C(F)(F)C(F)(F)F`, “inactive”; in that of `COc1ccc(OC)c(NC(=O)CSC2=Nc3ccccc3C3=NC(CC(=O)NCCc4ccccc4)C(=O)N23)c1` (centres undefined), “inactive”.

In the case of `O=C(NCC(c1ccc2c(c1)OCO2)N1CCN(c2ccccc2)CC1)C(=O)Nc1ccccc1F` (centres undefined), the Potency entry is “inactive”. Regarding `Cc1ccc(N)c(S(=O)(=O)O)c1`, the Potency result is “inactive”.

Consider `Cc1ccc(C)c(N2CCN(S(=O)(=O)c3ccc4c(c3)C(C(C)C)C(=O)N4)CC2)c1` (centres undefined), for which the Potency entry is “inactive”. Under `Cc1ccc(/C=N/NC(=S)Nc2cccc(S(=O)(=O)N(C)C)c2)o1` stands “inactive”; under `CN(Cc1ccccc1)C(=O)CCS(=O)(=O)c1cc(Br)cc2c1N(C(=O)C1CC1)CC2`, “inactive”; under `Cc1ccc(CN2CCCn3nc(C(=O)NCc4ccccc4Cl)cc3C2=O)cc1`, “inactive”.

With `CC(C)(C)c1ccc(C(=O)NCC(c2ccc(Cl)cc2)N2CCOCC2)cc1` (centres undefined), the Potency was 10 µM [quencher] (active). In the case of `O=C(CC1N=C2c3ccccc3N=C(SCc3cccc(Cl)c3)N2C1=O)NCc1ccc2c(c1)OCO2` (centres undefined) it was “inactive”; in that of `O=C(NCCCN1CCN(c2cccc(Cl)c2)CC1)c1nnc(Cc2ccc(F)cc2Cl)o1`, “inactive”; in that of `O=C(CCSCc1ccccc1F)N1CCN(c2ccc(Cl)cc2)CC1`, “inactive”. Under `CC(C)CC(=O)Nc1nnc(S(=O)(=O)N(C)c2ccc(Cl)cc2)s1` stands “inactive”.

For `CCOCCCNC(=O)c1c(NC(=O)c2nc(SC)ncc2Cl)sc2c1CCCC2`, the Potency result is “inactive”.

For the molecule `CCc1cccc(C)c1Nc1c(-c2ccc(N(C)C)cc2)nc2ncccn12`, the Potency result is “inactive”. In the case of `COc1ccccc1NC(=O)CN1C(=O)c2ccccc2Sc2ccc(C(=O)N3CCCC3)cc21` it was “inactive”. Under `CC(=O)N(CCN(C(C)=O)C(C)=O)C(C)=O` stands “inactive”. Under `CCn1c2ccccc2c2cc(NC(=O)COc3ccc(C)cc3C)ccc21` stands “inactive”; under `COc1ccc(CNc2nc(-c3ccccc3)nn2C(=O)c2ccccc2OC)cc1`, “inactive”.

As for `COc1ccccc1NC(=O)c1cc(S(=O)(=O)NCCc2ccccc2)ccc1F`, the Potency entry was “inactive”. Turning to `CC(Nc1ccc(-c2nc(-c3ccco3)no2)cc1[N+](=O)[O-])c1ccccc1` (centres undefined), the Potency result was “inactive”.

For `COc1ccc(CNC(=O)Cc2coc3ccc(C(C)C)cc23)cc1`, the Potency result is “inactive”. In the case of `O=C(Nc1ccc(F)cc1F)c1cnn(-c2ccc(F)cc2)c1-n1cccc1` it was “inactive”; in that of `COc1ccc(Cl)cc1NC(=O)CCn1c(=O)c2cccn2c2ccccc21`, “inactive”; in that of `Cc1ccc(C(=O)Nc2cc3c(cc2N2CCCC2)n(C)c(=O)c(=O)n3C)cc1`, “inactive”. In the case of `N#C/C(=C\c1ccc(N2CCOCC2)o1)C(=O)N1CCOCC1`, the Potency result is “inactive”.

On to `CCc1nnc2c3ccccc3nc(N3CCN(c4ccc(C)cc4C)CC3)n12`, for which the Potency entry is “inactive”. Consider `CSc1ccccc1NC(=O)CCS(=O)(=O)c1nc(-c2cccs2)cc(C(F)(F)F)n1`, for which the Potency entry was “inactive”. On to `CC1(C)C(=O)N(Br)C(=O)N1Br`, for which the Potency result is “inactive”. For the molecule `COCCOC(=O)c1sc(=S)n(CCOC)c1N`, the Potency is 50.1 µM [fluorescent] (active). Consider `Cc1cccc(CSc2nc3ccncc3n2CC(=O)N(C)C2CCCCC2)c1`, for which the Potency entry is “inactive”. Under `CC(=O)N1CCCc2cc(S(=O)(=O)N3CCC(C(=O)NCc4ccc(F)cc4)CC3)ccc21` stands “inactive”; under `Cc1ccc(Cl)cc1N(C)C(=O)Cn1nc(Cc2cccnc2)c2ccccc2c1=O`, “inactive”. In the case of `COc1cc(OC)c(-n2c(C)cc(C=O)c2C)cc1Cl` it was “inactive”; in that of `Cn1c(C(=O)Nc2cccc(C(F)(F)F)c2)cc2c(=O)n3ccccc3nc21`, 44.7 µM [quencher] (active); in that of `O=C(c1ccco1)n1nc(-c2ccc(Cl)cc2)nc1NCc1ccccc1`, “inactive”.

With `Cc1ccc(-c2cn3c(n2)sc2cc(C(=O)NCc4cccs4)ccc23)c(C)c1`, the Potency entry was “inactive”. In the case of `CCCCNC(=O)CCNC(=O)c1ccc(C(C)(C)C)cc1` it was “inactive”.

Consider `CCc1c(C(=O)O)c(=O)cnn1-c1ccc(Cl)cc1`, for which the Potency entry was “inactive”. Under `CCc1ccccc1NC(=O)Cn1c(=O)n(-c2cccc(C)c2)c(=O)c2c1c1cc(OC)ccc1n2C` stands “inactive”. Under `COc1ccc(-c2nnc(SCC(=O)Nc3ccc(C(C)C)cc3)nc2-c2ccc(OC)c(OC)c2)cc1OC` stands “inactive”. In the case of `CC1CCCN(c2nc3c(S(=O)(=O)c4ccc(C(C)C)cc4)nnn3c3ccsc23)C1` (centres undefined) it was “inactive”. Turning to `N#C/C(=C/c1ccc(N2CCOCC2)o1)C(=O)N1CCOCC1`, the Potency was 44.7 µM [fluorescent] (active).

As for `CN(C)c1ccc(N/C=C/C(=O)C(F)(F)F)cc1`, the Potency is 44.7 µM [fluorescent] (active). Under `CCOc1cc(C2c3c(-c4ccc(Br)cc4)n[nH]c3C(=O)N2c2ccc(Cl)cc2)ccc1O` (centres undefined) stands “inactive”.

As for `CCS(=O)(=O)N1CCc2cc(C(=O)NCc3ccc(C)cc3)ccc21`, the Potency entry was “inactive”. Under `CCc1cccc(NC(=O)Cn2nc(CC)n3c(cc4cc(C)ccc43)c2=O)c1` stands “inactive”. On to `COC(=O)c1sc(=S)n(-c2ccccc2)c1N`, for which the Potency result was “inactive”. In the case of `COc1ccc(CNc2nc(-c3ccc(Cl)cc3)nn2S(=O)(=O)c2ccc(C)cc2)cc1` it was “inactive”; in that of `COc1ccc(OC)c(CN2C(=O)CCC2(C)C(=O)NC2CCCCCC2)c1` (centres undefined), “inactive”; in that of `CCc1ccccc1NC(=O)CSc1nc(C)c(C(=O)Nc2ccccc2)c(-c2ccc(Cl)cc2)c1C#N`, “inactive”. In the case of `Cc1ccc(C)c(N2CCN(C(c3ccccc3)c3nnc(-c4ccccc4)o3)CC2)c1` (centres undefined) it was “inactive”; in that of `COc1ccc(S(=O)(=O)NCc2cccn2Cc2cccc(C)c2)cc1Cl`, “inactive”. In the case of `COCCNc1ncnc2c1c(-c1ccccc1)cn2-c1ccc(C)c(Cl)c1` it was “inactive”.

With `CCOC(=O)c1c(N)sc(C(C)=O)c1C`, the Potency result is “inactive”. In the case of `Cc1c(-c2nc(-c3ccc4c(c3)OCO4)no2)nnn1-c1ccc(Br)cc1F` it was “inactive”; in that of `Cc1ccccc1CN1C(=O)c2ccccc2Sc2ccc(C(=O)NCCCN3CCOCC3)cc21`, “inactive”. Under `CCOC(=O)C1CCN(c2nc3c(S(=O)(=O)c4ccc(CC)cc4)nnn3c3ccc(Cl)cc23)CC1` stands “inactive”; under `CCCNC(=O)C(CC)n1nc(CC)n2c(cc3oc(C)cc32)c1=O` (centres undefined), 22.4 µM [quencher] (active). As for `Cc1ccccc1CNC(=O)C1CCCN(S(=O)(=O)N(C)c2ccc(F)cc2)C1` (centres undefined), the Potency entry is “inactive”. Under `CCCC(=O)Nc1ccc(NC(=O)c2sc3ccccc3c2Cl)cc1` stands 1.26 µM [quencher] (active); under `CCC(Sc1nnc(-c2ccc(OC)cc2)c(-c2ccc(OC)cc2)n1)C(=O)NC1CCCCC1` (centres undefined), “inactive”. For the molecule `Cc1ccccc1CNC(=O)CCc1cn(Cc2ccccc2C)c2ccccc12`, the Potency entry is “inactive”. In the case of `O=C(Nc1nnc(S(=O)(=O)N2CCCc3ccccc32)s1)c1cccc(F)c1` it was “inactive”. Turning to `Cc1c2cnn(-c3ccccc3)c(=O)c2c(C)n1C(C)C(=O)Nc1ccc(Br)cc1F` (centres undefined), the Potency result is “inactive”. In the case of `CCOc1cccc(NC(=O)c2ccc(F)c(S(=O)(=O)N(CC)c3cccc(C)c3)c2)c1`, the Potency result was “inactive”.

For `O=c1cc(-c2ccc(O)c(O)c2)oc2cccc(O)c12`, the Potency result was “inactive”. Under `Cn1c2ccccc2c(=O)c2c(O)cccc21` stands “inactive”. With `CN(C)S(=O)(=O)c1cccc(NC(=S)N/N=C/C(=O)c2ccccc2)c1`, the Potency is 4.47 µM [quencher] (active).

Consider `CCOc1ccc(N2CC(C)Cn3c2nc2c3c(=O)n(Cc3c(F)cccc3Cl)c(=O)n2C)cc1` (centres undefined), for which the Potency result was “inactive”. In the case of `CN1c2ccc(Cl)cc2-c2nc(SCC(=O)Nc3cc(F)ccc3F)ncc2S1(=O)=O` it was “inactive”. Under `COc1ccc(CCC(=O)NCc2ccc3c(c2)CCN3C(=O)c2ccc(F)cc2)cc1` stands “inactive”; under `COc1ccc(CCN2C(=O)N(c3cccc(OC)c3)C(=O)C2CC(=O)Nc2ccccc2)cc1` (centres undefined), “inactive”; under `Fc1ccc(CN2CCc3nc(Nc4ccccc4)ncc3C2)cc1F`, “inactive”. In the case of `CCCCCCCCCCCCCCCC` it was “inactive”.

For the molecule `COc1cccc(-c2nc(S(=O)(=O)c3ccc(C)cc3)c(NCc3ccccc3)o2)c1`, the Potency result is “inactive”. In the case of `COC(=O)c1cc(NC(=O)c2sc3ccccc3c2Cl)cc(C(=O)OC)c1` it was “inactive”; in that of `CC(NC(=O)c1cc2c(=O)n3ccccc3nc2n(C(C)C)c1=N)c1ccccc1` (centres undefined), “inactive”; in that of `Cc1[nH]c2ccccc2c1C(c1ccccc1)c1cccs1` (centres undefined), “inactive”.
